We go through 78 compounds from the supplement of paper PMC8183993.

The structures appear in SMILES notation. “And” between values parts separate entries of the source, which are not always exact repeats. Identical values can stand only once. Counter-ions that a name gives are not always drawn. ± gives the standard deviation of the averaged measurements. Over roughly 3,100 compounds, “mean cytoplasmic OPP incorporation (global translation) relative to DMSO” has its median near 100; the lowest 2% begin near 56. The sample as a whole holds a higher share of the lowest values than the screen did.

The test deals with U2OS. Briefly: mean cytoplasmic OPP incorporation (global translation) relative to DMSO (% of DMSO); higher = more protein synthesis. To be noted: 10 µM; 24 h. The protocol: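 Primary image-based screen in U2OS cells: compounds at 10 uM for 24 h, then a 1 h o-propargyl-puromycin (OPP) pulse, click labelling, and high-throughput microscopy. Mean cytoplasmic OPP intensity and nuclei count were normalised to DMSO wells within each plate (DMSO = 100) and averaged over triplicate plates.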
For the compound `CC(C)SC(=N)N` [S-Isopropylisothiourea hydrobromide], the “mean cytoplasmic OPP incorporation” value amounted to 102.
Then `CCC[C@H](NC(=O)/C(C#N)=C/c1cccc(Br)n1)c1ccccc1`, with 27.2; and `COc1ccc(C(=O)NCc2cccnc2)cc1C(=O)NCc1cccnc1` [Picotamide monohydrate], with 98.8.
Under `OCC1OC(n2cnc3c(NC4CCCC4)nc(Cl)nc32)C(O)C1O` (stereo not drawn) [2-Chloro-N6-cyclopentyladenosine] stands 116.
Then `C[C@H](NC(=O)/C(C#N)=C/c1ccc(O)c(O)c1)c1ccccc1` [Tyrphostin B44, (+) enantiomer], with 96; and `CCCS(=O)(=O)c1nc(NC2CC2)cc(-c2ccc3c(ccn3C3CC(C)(C)NC(C)(C)C3)c2)n1`, with 21.1; and `COc1ccc(-c2ccc3ncc4c(c3c2)n(-c2ccc(N3CCNCC3)c(C(F)(F)F)c2)c(=O)n4C)cn1`, with 33.4 ± 16.
For the compound `CCCc1cc(C)[nH]c(=O)c1CNC(=O)c1cc(-c2ccnc(N3CCN(C)CC3)c2)cc2c1cnn2C(C)C`, the “mean cytoplasmic OPP incorporation” value was determined as 112.
Under `O=C(c1ccc(Cl)cc1Cl)n1nnc2ccccc21` stands 111; under `CCC(=O)N1CCN(c2ccc(-n3c(=O)ccc4cnc5ccc(-c6cnc7ccccc7c6)cc5c43)cc2C(F)(F)F)CC1` [Torin 1], 73.
Under `Cc1[nH]c2ccccc2c1CCNCc1ccc(/C=C/C(=O)NO)cc1` [Panobinostat] stands 51.6.
As for `O=C(/C=C/c1cccc(S(=O)(=O)Nc2ccccc2)c1)NO` [Belinostat (PXD101)], the “mean cytoplasmic OPP incorporation” value was found to be 65.5.
Then `CCCCCCCCCCCCCCCC(=O)C1=C(O)[C@@H](CO)OC1=O`, with 104; and `CCC(=O)NC1CCc2cccc(OC)c2C1` (stereo not drawn), with 101.
Under `CCS(=O)(=O)c1cccc(-c2cc(C(=O)NC3CCN(C)CC3)c(C)c3[nH]c4ncc(C)cc4c23)c1` stands 46.8.
Then `Cc1cc2c(cc1C1(c3ccc(C(=O)O)cn3)CC1)C(C)(C)CCC2(C)C`, with 109; and `CN(C)c1nc(N)c(C(=O)Nc2cccnc2)nc1Cl` [ACDPP hydrochloride], with 97.2; and `CN1CCC(c2c(O)cc(O)c3c(=O)cc(-c4ccccc4Cl)oc23)C(O)C1` (stereo not drawn) [Flavopiridol (Alvocidib) HCl], with 58.4.
As to `O=C(O)c1ccccc1Nc1cccc2c1C(=O)c1cccc(Nc3ccccc3C(=O)O)c1C2=O`, the “mean cytoplasmic OPP incorporation” value is 113.
Then `COc1cc(NC(C)CCCN)c2ncccc2c1` (stereo not drawn) [Primaquine diphosphate], with 36.1.
Consider `CCCCCS(=O)(=O)CCCCCCCCCCn1c(-c2ccc(O)cc2)c(C)c2cc(O)ccc21`, for which the “mean cytoplasmic OPP incorporation” value was 104.
On to `O=C1NCCN1c1ncc([N+](=O)[O-])s1` [Niridazole], for which the “mean cytoplasmic OPP incorporation” value is 94.7.
Then `CC(=O)N[C@@H](CSCC=C(C)CCC=C(C)CCC=C(C)C)C(=O)O` [Acetyl-S-farnesyl-L-cysteine], with 123.
As for `C[C@H](NC(=O)[C@@H]1CCCN1C(=O)[C@@H]1CCCN1C(=O)[C@@H](O)[C@H](N)Cc1ccccc1)C(N)=O` [Apstatin], the “mean cytoplasmic OPP incorporation” value came out at 101.
`N[C@H](C(=O)O)[C@H](OCc1ccccc1)C(=O)O` (racemic): the “mean cytoplasmic OPP incorporation” value was determined as 103.
Take `CC(=O)NCCc1c(Cc2ccccc2)[nH]c2ccccc12` [Luzindole]: the “mean cytoplasmic OPP incorporation” value stood at 103.
Under `C/C(=N\NC(=O)C1C(=O)NCC1c1ccccc1)c1cccc(Br)c1` (stereo not drawn) stands 102.
Then `CC(C)NCC(O)COc1ccccc1-n1cccc1` (stereo not drawn) [Isamoltane hemifumarate], with 94.6.
Then `O=c1[nH]nc(Sc2ncc([N+](=O)[O-])s2)n1-c1ccc2c(c1)OCCO2`, with 39.7 ± 16; and `C[C@H](CCC(=O)NCC(=O)O)[C@H]1CC[C@H]2[C@@H]3CC[C@@H]4C[C@H](O)CC[C@]4(C)[C@H]3C[C@H](O)[C@]12C` [Glycodeoxycholic acid], with 102.
Take `O=C(NCCCN1CCC2(CC1)OCc1ccccc12)[C@H]1CCCN1Cc1ccccc1`: the “mean cytoplasmic OPP incorporation” value was 108.
For `CCCCC[C@H](O)/C=C/[C@@H]1[C@H]2C/C(=C/CCCC(=O)O)C[C@H]2C[C@H]1O` [Carbacyclin], the “mean cytoplasmic OPP incorporation” value is 101.
Under `Nc1nc(NCCc2ccc(O)cc2)nc2nc(-c3ccco3)nn12` stands 99.2; under `Cc1cc(C)c(N(Cc2ccccc2)S(=O)(=O)c2ccc(OCCNC(=O)c3cc4ccccc4o3)cc2)c(C(=O)NO)c1`, 103; under `COc1cc(C(=O)NCc2ccc(OCCN(C)C)cc2)cc(OC)c1OC` [Trimethobenzamide hydrochloride], 102.
As for `CN(C)Cc1c(C(=O)NCCOc2ccc(C(=O)NO)cc2)oc2ccccc12`, the “mean cytoplasmic OPP incorporation” value is 56.
`O=C(O)COc1ccc(OCCNC[C@H](O)COc2ccccc2)cc1` [ICI 215,001 hydrochloride]: the “mean cytoplasmic OPP incorporation” value came out at 100.
Under `CCCCn1c(=O)c2[nH]c(C34CC5CC(CC3C5)C4)nc2n(CCCO)c1=O` stands 117.
Under `CCC(CC)[C@H](NC(C)=O)[C@@H]1[C@H](O)[C@@H](C(=O)O)C[C@H]1NC(=N)N` [Peramivir  Trihydrate] stands 99.4; under `c1ccc2sc(N3CCN(Cc4ccc5c(c4)OCO5)CC3)nc2c1` [2-[1-(4-Piperonyl)piperazinyl]benzothiazole], 105.
As for `Cc1cc(/C=C/c2ccc3cc(N(C)C)ccc3[n+]2C)c(C)n1-c1ccccc1` [Pyrvinium pamoate], the “mean cytoplasmic OPP incorporation” value worked out at 22.
Then `CNCCCCOc1ccccc1Cc1ccccc1` [Bifemelane hydrochloride], with 107; and `O=Cc1c2[nH]c3ccccc3c2cc2[nH]c3ccccc3c12` [6-Formylindolo [3,2-B] carbazole], with 92.9; and `COc1ccc2[nH]cc(CCNC(C)=O)c2c1` [Melatonin], with 103 ± 4.6.
Under `COc1ccc(C(=O)NCc2ccc(OCCN(C)C)cc2)cc1OC` [Itopride] stands 89.3; under `COc1ccc(OC)c(C(O)CNC(=O)CN)c1` (stereo not drawn) [Midodrine hydrochloride], 48.8.
As to `CC(C)[C@H](N)C(=O)N[C@H](C(=O)N[C@H](C(=O)O)C(C)C)C(C)C`, the “mean cytoplasmic OPP incorporation” value worked out at 114.
Then `O=C(/C=C/C#Cc1cccc(NS(=O)(=O)c2ccccc2)c1)NO` [Oxamflatin], with 105; and `CC(=O)[C@]1(O)Cc2c(O)c3c(c(O)c2[C@@H](O[C@H]2C[C@H](N)[C@H](O)[C@H](C)O2)C1)C(=O)c1ccccc1C3=O` [Idarubicin HCl], with 60.3.
Then `COc1cccc2c1C(=O)c1c(O)c3c(c(O)c1C2=O)C[C@@](O)(C(=O)CO)C[C@@H]3O[C@H]1C[C@H](N)[C@H](O)[C@H](C)O1` [Doxorubicin hydrochloride], with 54.8 ± 17.
Regarding `COc1cccc2c1C(=O)c1c(O)c3c(c(O)c1C2=O)C[C@@](O)(C(=O)CO)C[C@@H]3O[C@H]1C[C@H](N)[C@H](O)[C@H](C)O1` [Doxorubicin (Adriamycin)], the “mean cytoplasmic OPP incorporation” value is 67.1.
Under `COc1cccc2c1C(=O)c1c(O)c3c(c(O)c1C2=O)C[C@@](O)(C(C)=O)C[C@@H]3O[C@H]1C[C@H](N)[C@H](O)[C@H](C)O1` [Daunorubicin hydrochloride] stands 40.7; under `COc1cccc2c1C(=O)c1c(O)c3c(c(O)c1C2=O)C[C@@](O)(C(C)=O)C[C@@H]3O[C@H]1C[C@H](N)[C@H](O)[C@H](C)O1` [Daunorubicin HCl (Daunomycin HCl)], 59.9.
Under `COc1cccc2c1C(=O)c1c(O)c3c(c(O)c1C2=O)C[C@@](O)(C(=O)CO)C[C@@H]3O[C@H]1C[C@H](N)[C@H](O[C@@H]2CCCCO2)[C@H](C)O1` [Pirarubicin] stands 59.9; under `COc1cccc2c1C(=O)c1c(O)c3c(c(O)c1C2=O)C[C@@](O)(C(=O)CO)C[C@@H]3O[C@H]1C[C@H](N)[C@@H](O)[C@H](C)O1` [Epirubicin HCl], 59.5.
Then `NCC1CCC(C(=O)N[C@@H](Cc2ccccc2)C(=O)Nc2ccc(CC(=O)O)cc2)CC1` (stereo partly drawn), with 97.5; and `Cc1ccc(S(=O)(=O)C=CC#N)cc1`, with 65.3.
`CSc1nc(NC2CCCC2)c([N+](=O)[O-])c(NC2CCCC2)n1`: the “mean cytoplasmic OPP incorporation” value worked out at 101.
Then `CSc1cccc(Nc2ncc3cc(-c4c(Cl)cccc4Cl)c(=O)n(C)c3n2)c1`, with 116.
Then `COc1cc(C#N)ccc1S(=O)(=O)Nc1ccc2c(c1)cc(C)c(=O)n2C`, with 109.
`N=C(N)c1ccc(N2CCN(C3CCN(CC(=O)O)CC3)CC2)cc1`: the “mean cytoplasmic OPP incorporation” value is 99.3.
Under `CCCCCCN(CCCCCC)C(=O)Cc1c(-c2ccc(Cl)cc2)[nH]c2ccc(Cl)cc12` stands 104.
In the case of `COc1ccc(CCN(C)CCCOc2ccc(S(=O)(=O)c3c(C(C)C)c4ccccc4n3C)cc2)cc1OC`, the “mean cytoplasmic OPP incorporation” value was determined as 110.
For `CN(CCc1ccc(Cl)c(Cl)c1)CC(O)COc1ccc(NS(C)(=O)=O)cc1` (stereo not drawn), the “mean cytoplasmic OPP incorporation” value was 102 and 107.
Then `Cc1cnc(Nc2ccc(OCCN3CCCC3)cc2)nc1Nc1cccc(S(=O)(=O)NC(C)(C)C)c1`, with 82.6 and 66.4.
Then `CC(C)C(=O)SCCCCCCC(=O)Nc1nc(-c2ccccc2)cs1`, with 117.
Then `Cc1nc(Nc2n[nH]c3c2CN(C(=O)N[C@H](CN(C)C)c2ccccc2)C3(C)C)c2sccc2n1`, with 45.5; and `CC(C)N1Cc2cc(S(C)(=O)=O)ccc2N(CCN2CC=C(c3c[nH]c4cc(F)ccc34)CC2)S1(=O)=O`, with 106.
`CC1(C)CCC(C)(C)c2cc(C(=O)Nc3ccc(C(=O)O)cc3)ccc21`: the “mean cytoplasmic OPP incorporation” value is 105 and 99.6.
Under `CCN(CC)CCOc1ccc(Nc2ncc3cc(-c4c(Cl)cccc4Cl)c(=O)n(C)c3n2)cc1` stands 53.6; under `Clc1cc2c(NC3CCCC3)nnc(-c3ccncc3)c2cc1Cl`, 114.
Then `COC(C)(C)CCCC(C)C/C=C/C(C)=C/C(=O)O` (stereo not drawn) [Methoprene acid], with 99.2.
Then `Cc1ccc(CC2(O)CCN(CCOc3ccc(O)cc3)CC2)cc1`, with 108; and `NC[C@H]1CC[C@H](C(=O)O)CC1` [Tranexamic acid], with 47.
For `N#Cc1ccc(NC(=O)Nc2ccccc2Br)c2n[nH]nc12`, the “mean cytoplasmic OPP incorporation” value was found to be 104.
Under `O=C1Nc2ccc(-c3cccnc3)cc2/C1=C/c1ccc[nH]1` [JAK3 Inhibitor VI] stands 90; under `CC(=O)OCOC(c1cc([N+](=O)[O-])ccc1Oc1ccc(Br)cc1)P(=O)(OCOC(C)=O)OCOC(C)=O` (stereo not drawn), 101; under `CC(C)CC(=O)Nc1n[nH]c2c1CN(C(=O)C1CCN(C)CC1)C2(C)C`, 65.9.
